# Assay outcomes: PubChem BioAssay, National Center for Advancing Translational Sciences (NCATS)
# HepG2 viability: qHTS for Inhibitors of TGF-b: Cytotox Counterscreen | HepG2 CAGA-GFP viability, ATP luminescence, 18 h | Potency, µM (titrated, usually from 46.1 µM), without a hit: at the highest dose activity change, negative = cytotoxicity, most hits filed as cytotoxic | 410,000 tested, 0.76% active | AID 588856, 2011
#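 CellTiter-Glo luminescence gave cytotoxicity after 18 hours at 37 degrees C. The cells were HepG2 CAGA-GFP in 1% FBS DMEM, stimulated with 500 pg/mL TGF-beta after compound addition. %Activity was normalised to no-cell wells (complete cell-killing) and DMSO (no toxicity), and curves were fitted and classified.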
# HT1080NT lethal: qHTS for induction of synthetic lethality in tumor cells producing 2HG: qHTS for the HT-1080-NT fibrosarcoma cell line; HT-1080-NT fibrosarcoma viability, CellTiter-Glo ATP luminescence, 48 h; Potency, µM (highest dose often 46.1 µM), for the others: at the top dose activity, negative = less viability, hits mostly cytotoxic; 360,000 tested, 1.6% active; AID 686970, 2013;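 also: NT is the 2HG producing partner of a matched IDH1 knockdown line; 0% = DMSO-treated cells and -100% = media-only wells without cells; nearly all actives have a fitted effect of over 55% in size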
#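 Luminescent CellTiter-Glo readout after 48 hours of compound exposure at 37 degrees C defined viability of HT-1080-NT cells. Activity was normalized to DMSO wells and cell-free media wells; concentration-response curves were fitted and assigned curve classes.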
# HT1080 IDH1KD tx: qHTS for induction of synthetic lethality in tumor cells producing 2HG: qHTS for the HT-1080-IDH1KD cell line; HT-1080 IDH1 knockdown viability, ATP luminescence, 48 h; Potency, µM (titrated, usually from 46.1 µM), for inactives: top-dose activity, negative = toxicity, actives largely listed as cytotoxic; 360,000 tested, 2% active; AID 686971, 2013;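 also: 0% = DMSO wells and -100% = cell-free medium wells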
#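 CellTiter-Glo luminescence after 48 h compound exposure at 37 degrees C of IDH1-knockdown HT-1080 cells in 5% FBS RPMI. %Activity scaled between DMSO wells and cell-free media wells, with curves fitted and assigned curve classes.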
# S2 tox: Viability Counterscreen for Primary qHTS for Inhibitors of ATXN expression. AID 651635, 2014. 400,000 tested, 0.49% active. Potency, µM (top dose mostly 56.7 µM), hits mostly cytotoxic. S2 cells (HEK-293 line with an ATXN2-luciferase reporter) viability, CellTiter-Fluor protease fluorescence, 24 h; also: nearly all actives have a fitted effect of over 40% in size
# TGFb inhibitor: qHTS for Inhibitors of TGF-b; HepG2 CAGA-GFP TGF-b/SMAD3 reporter, GFP fluorescence, 18 h; TGF-beta stimulated, 500 pg/mL final; Potency, µM (series often up to 46.1 µM), for the others: top-dose activity, negative = inhibition, usual class: inhibitors; 410,000 tested, 1.2% active; also: % is scaled to controls: 0 for no effect and ±100 for the full control effect; nearly all actives have a fitted effect of over 65% in size
#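 Read-out: total well GFP (ex488/em500-530) summed from mean per-cell fluorescence. Cells: HEPG2 CAGA-GFP, 1% FBS DMEM, 18 h at 37 degrees C with 500 pg/mL final TGF-beta. Unstimulated wells served as the full-inhibition control; stimulated DMSO wells = 0%.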
# ATXN2 expr inh: Primary qHTS for Inhibitors of ATXN expression. HEK-293 ATXN2-luciferase reporter, luminescence, 24 h. Potency, µM (top dose mostly 57 µM), for the others: top-dose activity change, negative = inhibition, hits mostly inhibitors. 360,000 tested, 0.72% active; also: % is scaled to controls: 0 for no effect and ±100 for the full control effect; nearly all actives have a fitted effect of over 55% in size
#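 ATXN2-luciferase reporter cells (luciferase flanked by upstream and downstream ATXN2 gene portions) were treated 24 h at 37 °C with compounds at up to 57 uM. SteadyGlo luminescence gave expression; GF-AFC fluorescence gave viability.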
# * = called active by the depositor; i = inactive; ? = inconclusive; nt = no result shown. A selection: hits, their analogues and other compounds. The true share with any hit is near 3.9%. Calls follow the shape of the dose curve; as a rule, active = well fitted curve in the direction sought with a large enough effect; inconclusive = small, poorly fitted or top-dose-only effect, or another doubt; inactive = no such curve, though single readings can be large; an effect the other way counts as inactive or inconclusive. Potency is read from the fitted curve at half-maximal effect.
SMILES,HepG2 viability,HT1080NT lethal,HT1080 IDH1KD tx,S2 tox,TGFb inhibitor,ATXN2 expr inh
COc1ccccc1CNC(=O)CCCCn1c(=O)c2ccccc2n(CC(=O)Nc2c(C)cc(C)cc2C)c1=O,6%,nt,nt,i,4%,0%
CN1C(=O)c2ccccc2Sc2ccc(NC(=O)NCc3cccc(Cl)c3)cc21,-57%,nt,nt,nt,10µM*,nt
COc1cc(C2=NOC(C(=O)NCc3ccc(F)cc3)C2)cc(OC)c1OC (stereo not given),-9%,1.1µM*,0.71µM*,i,-22%,-1%
Clc1ccc2c(c1)C(C1=NCCN1)c1ccccc1CS2 (stereo not given),-5%,1.2µM*,1.5µM*,?,-15%,?
COc1ccc2oc(-c3ccc(C)c(NC(=O)c4cccnc4)c3)nc2c1,-4%,nt,nt,i,0%,7%
COc1cc2[nH]c3c(N4CCN(c5ccccn5)CC4)ncnc3c2cc1OC,-35%,23µM*,?,?,0%,-9%
COC(=O)C(=Cc1ccccc1[N+](=O)[O-])C(=O)OC,-41%,?,0%,16µM*,?,nt
Cc1cc(C)c(C(CC(=O)c2cccs2)C(C#N)C#N)c(C)c1 (stereo not given),13µM*,?,?,nt,18µM*,?
CC(=O)N1CCCc2cc(S(=O)(=O)N3CCCC(C(=O)N4CCN(c5ccccc5)CC4)C3)ccc21 (stereo not given),-31%,-12%,-2%,?,?,?
O=C1NC[C@@H](Cc2ccc(O)cc2)N(CCCCC2CCCCC2)C1=O,nt,-3%,1%,i,nt,-4%
COc1cc2nc(Cl)nc(N)c2cc1OC,nt,nt,nt,i,nt,9%
Cc1sc2ccccc2[n+]1CCc1ccccc1,-58%,nt,nt,nt,?,nt
O=C(CN1Cc2ccccc2OC(c2ccsc2)C1)NCc1ccc2c(c1)OCO2 (stereo not given),nt,nt,nt,i,nt,nt
O=C1Nc2ccccc2/C1=C/c1ccc([N+](=O)[O-])cc1,5%,-1%,4%,i,0%,0%
C=C(C)c1cccc(C(C)(C)NC(=O)Nc2ccc(C)cn2)c1,-4%,-1%,6%,i,?,-19%
COc1ccc(CN(Cc2ccccc2)C(=O)c2ccco2)cc1COc1ccc(NC(C)=O)cc1,nt,-24%,-26%,nt,nt,nt
N#CC(C#N)=C1SC(=Nc2ccccc2)C(=Nc2ccccc2)N1c1ccccc1,11%,?,?,27µM*,-3%,27µM*
Cc1cccc(N2CCN(Cc3cn(C)nc3-c3ccccc3F)CC2)n1,-24%,?,1.8µM*,i,?,-37%
O=[N+]([O-])c1ccc(-c2ccc(S(=O)(=O)NCCN3CCCC3)cc2)cc1,-18%,18µM*,?,?,-22%,?
COc1ccccc1CNC(=O)c1cc2ccc3ccc(C)[nH]c3c2n1,-30%,nt,nt,i,?,?
CSc1ncc(Cl)c(C(=O)Nc2ccc(C)c(C)c2)n1,3%,-10%,-8%,i,0%,-8%
Cc1noc(C)c1S(=O)(=O)N1CCN(c2ccc(Cl)cc2)CC1,5µM*,14%,7%,i,-8%,-9%
COC(=O)C1=C(C)NC(=O)NC1c1cn(-c2ccccc2)nc1-c1ccc(OC)c(Br)c1 (stereo not given),-14%,nt,nt,i,-4%,-21%
Cc1nn(-c2ccccc2)c(C)c1/C=N/NC(=O)c1cc(-c2ccc(Cl)s2)[nH]n1,-4%,0.63µM*,0.89µM*,i,-9%,-21%
CCc1nc2ccc(C(=O)Nc3ccc(Cl)c(Cl)c3)cn2c1N(C)Cc1ccc(OC)cc1,-44%,?,?,nt,11µM*,?
SMILES,HepG2 viability,HT1080NT lethal,HT1080 IDH1KD tx,S2 tox,TGFb inhibitor,ATXN2 expr inh
CN[C@H]1CCc2cc(OC)c(OC)c(OC)c2-c2ccc(N(C)CC(OC)OC)c(=O)cc21,-8%,4.1µM*,?,14µM*,?,nt
C=CCc1cccc(CNc2nc3ccccc3n2C(C)C)c1O,-44%,?,11µM*,?,13µM*,32µM*
O=C(Nc1ccc(F)cc1)N1CCCCCC1,8%,14%,10%,i,14%,16%
COc1ccccc1NC(=O)c1sc2nc(C)c(C(=O)Nc3ccc(C)cc3C)c(-c3ccccc3Cl)c2c1N,3%,nt,nt,nt,0%,nt
COc1ccc(OC)c(C(=O)c2ccc(C(=O)c3cc(OC)ccc3OC)cc2)c1,-24%,-4%,0%,i,-13%,?
S=c1sc2c(Cl)ncnc2n1-c1ccccc1,-86%,21µM*,?,?,?,nt
COc1ccc(C(=O)NC(=S)N2CCCCC2)cc1,-2%,0.56µM*,0.79µM*,i,-14%,20%
COc1cc2c(c(OC)c1OC)-c1ccc(N(C)CC(OC)OC)c(=O)cc1[C@@H](NC(C)=O)CC2,0%,?,0.65µM*,i,?,38%
Cc1ccc(Cl)cc1-n1ncc2c(NCCc3ccccc3)ncnc21,-58%,nt,nt,?,?,?
Cc1nc2nc(C)c(CCC(=O)NCc3cccc(Cl)c3)c(C)n2n1,3%,nt,nt,i,0%,-12%
CC(C)(C)c1ccc(NC(=O)N2CCN(c3ccc([N+](=O)[O-])cn3)CC2)cc1,6%,?,23µM*,i,-29%,-21%
CC(C)(C)c1ccc(C(=O)Nc2nnc(SCC(=O)NCC3CCCO3)s2)cc1 (stereo not given),-7%,7%,5%,i,-3%,16µM*
Cc1cccc(NC(=O)C2CCCN2S(=O)(=O)c2ccc3nc(-c4ccccc4)[nH]c3c2)c1 (stereo not given),-25%,nt,nt,nt,?,nt
O=C(Cn1c(-c2cccs2)cc2ccccc21)NCCCN1CCN(c2cccc(Cl)c2)CC1,-47%,nt,nt,?,13µM*,?
CCOc1ccccc1NC(=O)CN(c1ccc(OC)cc1)S(=O)(=O)c1c(C)noc1C,0%,5.2µM*,5.2µM*,i,?,-18%
Fc1ccccc1-c1nnc2n1N=C(c1ccc(OC(F)F)c(OCC3CC3)c1)CS2,-2%,nt,nt,i,-8%,11%
